Among the data in PubChem BioAssay AID651636 (Sanford-Burnham Center for Chemical Genomics, 2012) are inhibition values, retold here.

“And” between values parts separate entries of the source, which are not always exact repeats. Equal entries are not always repeated. Screen size: about 360,000 compounds; about 3,000 (0.83%) were called active. Cut-off read from the data, not from the text of the source: active = inhibition above about 38%; inactive = the rest. For the sample, actives were picked, then their nearest neighbours and some compounds at random.

The test deals with G-protein coupled receptor 183 (Homo sapiens) (UniProt P32249). The test is described as follows: EBI2 receptor antagonists, beta-arrestin recruitment, primary screen, cell-based, luminescence, 7a,25-OHC stimulation, uHTS (AID 651636).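 Note: enzyme fragment complementation signal reports receptor beta-arrestin coupling in cells; 0% = agonist plus DMSO wells and 100% = wells without agonist.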 The settings on record: 7a,25-OHC stimulated, at 5 µM, active compounds read high. For orientation: Recruitment of arrestin is a read-out of receptor activation apart from second messengers.
Sequence of G-protein coupled receptor 183 (Homo sapiens) (P32249 whole entry, looked up, the tested form may be a part): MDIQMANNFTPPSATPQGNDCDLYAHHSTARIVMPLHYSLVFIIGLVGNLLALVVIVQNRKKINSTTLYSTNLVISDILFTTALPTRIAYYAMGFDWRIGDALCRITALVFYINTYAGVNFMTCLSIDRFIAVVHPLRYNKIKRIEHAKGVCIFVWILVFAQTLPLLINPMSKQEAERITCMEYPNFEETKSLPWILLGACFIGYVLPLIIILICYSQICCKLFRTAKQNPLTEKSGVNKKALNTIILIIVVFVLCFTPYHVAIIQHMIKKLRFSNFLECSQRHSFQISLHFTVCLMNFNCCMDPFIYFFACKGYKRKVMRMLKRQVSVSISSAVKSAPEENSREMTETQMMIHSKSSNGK
`COc1ccccc1N1CCN(C(=O)c2ccc(NC3=NC4CS(=O)(=O)CC4S3)cc2)CC1` (stereo unspecified): the inhibition (usually the drop in the measured response relative to a control, in per cent) is -5.44% (inactive).
For the molecule `N/C(=N\OC(=O)CCc1ccccc1)c1ccc(Cl)cc1`, the inhibition was 12.5% (inactive).
Consider `COc1cc(/C=C(\C#N)C(=O)Nc2ccc3ccccc3c2)c([N+](=O)[O-])cc1OC`, for which the inhibition is 49.6% (active).
For `COc1ccccc1-n1c(=S)[nH]c2c(sc(=S)n2-c2ccc(C)cc2C)c1=O` the value was 0.762% (inactive); for `CC(=O)c1cc(-c2ccccc2)n(CCC(=O)NC2CCCCCC2)c1C`, -14.6% (inactive).
For `CCOc1ccc(S(=O)(=O)NCCC(=O)NCC2CCCO2)cc1` (stereo unspecified), the inhibition was -4.42% (inactive).
For `COC(=O)[C@]12CCCCC=C1N(Cc1ccc3c(c1)OCO3)C(=O)[C@H](CC(=O)N1CCOCC1)C2` the value was 6.39% (inactive); for `COc1ccc(-n2cc(-c3ccccc3)c3c(=S)nc[nH]c32)cc1`, 14.3% (inactive).
`COc1ccc(OCC(=O)N2CCN(C(=O)COc3ccccc3)CC2)cc1`: the inhibition is 50.8% (active).
With `N=C1C(=O)OCC1c1ccccc1NC(=O)CN1CCCCC1` (stereo unspecified) the figure was -2.7% (inactive).
For `CC1CN(C(=S)Nc2cccc(F)c2)CC(C)O1` (stereo unspecified) the value was -5.04% (inactive); for `CC1Oc2ccccc2N(Cc2cccnc2)C1=O` (stereo unspecified), 2.36% (inactive); for `CC(=O)NCCc1ccc(S(=O)(=O)N(C)C2CCS(=O)(=O)C2)cc1` (stereo unspecified), -2.21% (inactive).
For `O=C1NC(Cc2ccccc2)c2nc3ccc(Br)cc3c(=O)n2-c2cc3ccccc3cc21` (stereo unspecified) the value was 37.7% (inactive); for `CSc1nnc(CNC(=O)c2ccccc2)n1-c1ccc(F)cc1`, -8.06% (inactive); for `Cc1cccn2c(=O)nc(SCC(=O)NCc3ccccc3Cl)nc12`, -6.29% (inactive).
In the case of `Cc1cc(OCC(=O)N2CCN(c3ncccn3)CC2)ccc1Cl`, the inhibition was 86.6% (active).
For `CC(Oc1ccc(Cl)cc1)C(=O)Nc1ncccn1` (stereo unspecified) the value was -3.28% (inactive).
With `Clc1ccc(-c2cc(C3CCNCC3)[nH]n2)c(Cl)c1` the figure was 0.184% (inactive).
With `O=C(NCCCc1ccccc1)C1CCC(=O)N(CCc2ccc(Cl)cc2)C1` (stereo unspecified), the inhibition is 63.7% (active).
Turning to `Cc1cccc(NC(=O)CN2CCCN(S(=O)(=O)c3ccc(Br)s3)CC2)c1`, the inhibition is 3.9% (inactive).
With `Cc1c(NC(=O)C(C)OC(=O)c2cc3c4ccccc4n(C)c3s2)c(=O)n(-c2ccccc2)n1C` (stereo unspecified) the figure was -12.7% (inactive); with `CCOc1ccc(/C=C/C(=O)N(CC)CC(=O)NCc2cccs2)cc1OC`, 2.03% (inactive); with `C/C(=N/NC(=O)CN1CCN(S(=O)(=O)c2ccc(Br)cc2)CC1)c1ccncc1`, 6.8% (inactive).
For `CC(C)OC(=O)CN1C(=O)C(=O)c2ccccc21` the value was 54.2% (active).
For `OC[C@@H]1CN(Cc2ccncc2)C[C@H](n2cnc3c(N4CCN(c5ccccc5)CC4)ncnc32)O1`, the inhibition is 13.5% (inactive).
With `CC(C)C(=O)N1CCN(CCN=CC2=C(O)CC(c3ccco3)CC2=O)CC1` (stereo unspecified) the figure was -2.69% (inactive) and -8.63% (inactive).
For `Cn1cc[n+](C)c1COc1ccc(C=O)cc1` the value was -3.22% (inactive); for `CC(=O)/C(=N\Nc1ccc(Cl)cc1Cl)Sc1cccc2cccnc12`, 63.7% (active); for `CCN(CCCNC(=O)CSc1cc(=O)n(C)c2cc(Cl)ccc12)Cc1ccccc1`, 8.14% (inactive).
For `COc1ccc(C)cc1NC(=O)CSc1nnc(CC(=O)Nc2ccccc2F)n1C` the value was 6.35% (inactive); for `O=C(Nc1cccc(S(=O)(=O)NC2=NCCC2)c1)C1CCCCC1`, -4.45% (inactive).
Take `CCCc1cc(=O)[nH]c(SCC(=O)N2CCN(S(=O)(=O)c3ccc(C)cc3C)CC2)n1`: the inhibition is -2.8% (inactive).
For `O=C(c1cc(=O)c2ccccc2o1)N1CCN(c2ccccc2)CC1` the value was 48.1% (active).
For `CCOc1ccc(CCN2C(=S)N([C@@H](CC(C)C)CN3CCC[C@@H]3CN3C(=S)NC[C@@H]3Cc3ccc(O)cc3)C[C@@H]2CC(C)C)cc1` the value was 17.1% (inactive); for `O=C(CC1SCCNC1=O)Nc1ccc(Cl)cc1` (stereo unspecified), 0.627% (inactive); for `COc1ccc(C(=O)NC2CCN(C(=O)Nc3ccc(F)cc3)CC2)cc1`, -4.2% (inactive).
For `CCN(CC(=O)NCc1cccs1)C(=O)/C=C/c1ccc(C)cc1` the value was 92% (active); for `Cc1ccc(SCCC(=O)NC(C(C)C)C(C)C)cc1`, 5.4% (inactive).
In the case of `CCOC(=O)N1CCN(C(=O)CSc2ccc(Cl)cc2)CC1`, the inhibition was 84.7% (active).
With `CCS(=O)(=O)N1CCN(C(=O)c2cccs2)CC1` the figure was -10.3% (inactive); with `CCC1([N+](=O)[O-])COC(c2ccc(C(C)C)cc2)OC1` (stereo unspecified), -3.46% (inactive); with `Cc1ccc(S(=O)(=O)N2CCN(C(=O)CSc3cc(C)ccc3C)CC2)c(C)c1`, 64.3% (active).
For `C/C(=N/NC(=O)c1ccc(Br)o1)c1ccc(C)o1` the value was -2.5% (inactive); for `CCn1c(N)c(Br)c(=O)[nH]c1=O`, -5.96% (inactive); for `CCc1ccccc1NC(=S)Nc1cc(OC)c(NC(=O)C(C)C)cc1OC`, -4.78% (inactive).
With `Cc1cc(C)cc(NC(=O)COc2coc(CN3CCN(c4ccccc4)CC3)cc2=O)c1` the figure was -4.06% (inactive); with `CC1(Cc2cccc(C#N)c2)C(=O)Nc2ccc(-c3cccc(C(F)(F)F)c3)cc21` (stereo unspecified), 17.2% (inactive); with `Cc1ccc2oc(=O)c3cnn(CC(=O)N(Cc4ccco4)C4CCCCC4)c3c2c1`, 86.2% (active).
For `CC(C)Oc1ccc(C(=O)NC(C)(C)CO)cc1`, the inhibition is -14.5% (inactive).
For `Cc1ccc(C)c(C(=O)N2CCC(n3nccc3NC(=O)C3CC3)CC2)c1` the value was 5.07% (inactive); for `O=C(NC(CC(=O)N1CCN(c2ccccc2)CC1)c1ccccc1)c1ccccc1Cl` (stereo unspecified), 11.4% (inactive); for `O=C(CN1CCOCC1)Nc1c2c(nc3c1CCC3)CCC2`, 7.47% (inactive).
For `CC1(C)Oc2ccc(C(=O)N3CCOCC3)cc2N(CC(=O)Nc2ccccc2)C1=O` the value was 1.64% (inactive); for `COc1ccc(S(=O)(=O)N(CC(=O)NCc2ccco2)c2ccc(F)cc2)cc1`, -6.33% (inactive); for `O=C(Nc1ncc2c(n1)CC(c1ccco1)CC2=O)c1ccc(Cl)cc1` (stereo unspecified), 41.8% (active).
For `CC1=C/C(=N\OS(=O)(=O)c2ccccc2)C=CC1=O` the value was -17.6% (inactive); for `CC1CCN(S(=O)(=O)c2ccc3[nH]c(=O)ccc3c2)CC1`, -4.98% (inactive).
For the molecule `CC1CCCN(CC(=O)Nc2cc(Cl)ccc2Oc2ccccc2)C1` (stereo unspecified), the inhibition is 6.08% (inactive).
For `COc1ccccc1N1CCN(C(=O)C2Cc3ccccc3CN2C(=O)c2ccco2)CC1` (stereo unspecified) the value was 7.65% (inactive).
In the case of `CCC1NC(=O)c2cccnc2-n2c1nc1ccc(C)cc1c2=O` (stereo unspecified), the inhibition was -1.36% (inactive).
With `Cc1nnc(SC(C)C(=O)c2c[nH]c3ccccc23)n1C1CC1` (stereo unspecified) the figure was -6.27% (inactive); with `COC(=O)c1ccc(COC(=O)c2cnc(Cl)c(Cl)c2)cc1`, 4.66% (inactive); with `O=C(O)C1C2C=CC(C2)C1C(=O)NCc1ccccc1` (stereo unspecified), -5.43% (inactive).
On to `COc1cccc(NC(=O)CS(=O)(=O)c2cn(CC(=O)N3CCOCC3)c3ccccc23)c1`, for which the inhibition was 3.35% (inactive).
For `Cc1nc2ccc(C(=O)N3CCSCC3)cc2s1` the value was -12.2% (inactive); for `CC(C)CN1C(=O)CN(S(C)(=O)=O)CC1(C)C(=O)NCc1ccccc1` (stereo unspecified), -1.75% (inactive).
With `O=C(c1ccc(CS(=O)(=O)c2ccccc2)o1)N1CCN(c2ccccc2)CC1` the figure was -5.95% (inactive); with `CC1(C)OC(=O)C2=C(C[C@@H](C3CCCC3)O[C@@H]2c2ccc(Cl)cc2)O1`, -3.37% (inactive).
On to `CCOC(=O)c1cc(-c2nnc(-c3cc(OC)c(OC)c(OC)c3)o2)c(C)nc1C`, for which the inhibition is -9% (inactive).
For `CCOC(=O)c1nn(-c2cccc(C)c2)cc1C(=O)c1ccccc1` the value was 11% (inactive); for `CCCn1nc(NC(=O)C(C)C)c2cc3cc(OC)ccc3nc21`, 16.4% (inactive); for `O=C(NCCc1ccccc1)Oc1ccc(Cl)cc1`, -9.27% (inactive).
For `COc1ccc([C@H]2CC(=O)C=C(c3ccc(C)cc3)C2)cc1` the value was 81.1% (active).
Take `O=S(=O)(Nc1cccc(-n2cnnn2)c1)c1cnc(Cl)c(Cl)c1`: the inhibition was -8.42% (inactive).
With `CCCC1CCC(=NNC(=S)NCCc2ccccc2)CC1` (stereo unspecified) the figure was 66.9% (active); with `O=C(NCCS(=O)(=O)N1CCN(c2ccccc2)CC1)c1cc(=O)c2ccccc2o1`, 5.68% (inactive).
In the case of `O=C(COc1ccc(Cl)cc1)N1CCN(c2cccc(C(F)(F)F)c2)CC1`, the inhibition is 84.9% (active).
For `CCCNC(=O)N1CCN(C(=O)NCCC)CC1` the value was -0.62% (inactive).
Consider `CCOC(=O)[C@]12CCCC=C1N(Cc1cccc3ccccc13)C(=O)[C@H](CC(=O)NCC13CC4CC(CC(C4)C1)C3)C2`, for which the inhibition is 16.6% (inactive).
With `O=C(C1CCN(S(=O)(=O)c2cnc[nH]2)CC1)N1CCN(Cc2ccc3c(c2)OCO3)CC1` the figure was -0.0388% (inactive).
With `COc1cc(S(=O)(=O)N(Cc2cccs2)C2CC2)ccc1-n1cnnn1` the figure was 6.23% (inactive).
For `CC(C)NC(=O)NNc1c(Cl)cncc1Cl` the value was 1.07% (inactive).
Turning to `CCn1c(C)c(C)c2cc(C(=O)N3CCN(c4cccc(C)c4C)CC3)ccc21`, the inhibition was 15.1% (inactive).
For `COC(=O)c1ccc(NC(=O)c2cc3c(CO)cnc(C)c3oc2=Nc2cccc(C(N)=O)c2)cc1` the value was 12.4% (inactive); for `CCCCc1ccc(NS(=O)(=O)c2cccc(C(=O)N3CCCN(C)CC3)c2)cc1`, -4.46% (inactive); for `O=C(Nc1ccccc1Cl)/C(Cl)=C(\Cl)S(=O)c1ccccc1` (stereo unspecified), 59.7% (active).
With `CCOC(=O)[C@]12CCCC=C1N(CCC1=CCCCC1)C(=O)[C@H](CC(=O)N1CCCCC1)C2` the figure was 8.47% (inactive); with `CC1CC(C)CN(CCCNC(=O)Cn2ncc3c([nH]c4ccccc43)c2=O)C1` (stereo unspecified), 5.19% (inactive).
For `O=C(NCCc1ccccc1Cl)C1CCC(=O)N(CCCc2ccccc2)C1` (stereo unspecified) the value was 8.34% (inactive); for `O=C(NCc1ccc(Cl)cc1)c1cc(=O)nc2sc(-c3ccccc3)nn12`, 49.6% (active).
